Assay results published in PubChem BioAssay AID1159580 (chemical genetic matrix, 2015).
Hit rate of the full screen: of about 5,500 compounds, about 2,000 (36%) were called active. About 18% were inconclusive and are not listed. Rule as the data show it: active = normalized growth mostly below about 0.91 (no sharp cut-off); inconclusive = no clear call, values can overlap the other calls; inactive = mostly above about 0.92. Some of the results follow.

Assay: chemical genetic growth profiling, strain panel (AID 1159580);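 also: tested at 20 µM; growth read once vehicle control cultures reached saturation at 30 °C; 1 = growth at the plate median or of vehicle wells; lower values mean less growth of the strain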
Conditions: S. cerevisiae deletion strains, growth OD
[1] = locus YAL040C, strain CLN3, stronger effect = lower value
[2] = locus YCL061C, strain MRC1 (second series), stronger effect = lower value
[3] = locus YDR363W, strain ESC2, stronger effect = lower value
[4] = locus YER002W, strain NOP16, stronger effect = lower value
[5] = locus YMR263W, strain SAP30, stronger effect = lower value
[6] = locus YNL175C, strain NOP13, stronger effect = lower value
[7] = locus YNL224C, strain SQS1, stronger effect = lower value
[8] = locus YNL322C, strain KRE1, stronger effect = lower value
[9] = locus YOR083W, strain WHI5 (second series), stronger effect = lower value
[10] = locus YPL055C, strain LGE1, stronger effect = lower value
[11] = locus YPL241C, strain CIN2, stronger effect = lower value

## CN=C(NC#N)Nc1ccc(C2=NNC(=O)CC2C)cc1 (stereo not given)
[1]
  normalized growth: 1.08 (inactive)
[2]
  normalized growth: 0.999 (inactive)
Locus YDR150W, strain NUM1, stronger effect = lower value
  normalized growth: 1.01 (inactive)
[3]
  normalized growth: 1.01 (inactive)
[4]
  normalized growth: 0.986 (inactive)
Locus YGR078C, strain PAC10, stronger effect = lower value
  normalized growth: 1 (inactive)
[5]
  normalized growth: 1 (inactive)
Locus YMR307W, strain GAS1, stronger effect = lower value
  normalized growth: 1 (inactive)
Locus YNL128W, strain TEP1, stronger effect = lower value
  normalized growth: 1 (inactive)
[6]
  normalized growth: 0.995 (inactive)
Locus YNL197C, strain WHI3, stronger effect = lower value
  normalized growth: 0.994 (inactive)
[7]
  normalized growth: 0.994 (inactive)
[8]
  normalized growth: 0.986 (inactive)
[9]
  normalized growth: 1 (inactive)
[10]
  normalized growth: 0.996 (inactive)
[11]
  normalized growth: 0.998 (inactive)

## Cc1o[nH]c(=O)c1CC(N)C(=O)O (stereo not given)
Locus YAL013W, strain DEP1, stronger effect = lower value
  normalized growth: 0.998 (inactive)
[1]
  normalized growth: 1 (inactive)
[2]
  normalized growth: 1 (inactive)
[3]
  normalized growth: 1.01 (inactive)
[4]
  normalized growth: 0.997 (inactive)
Locus YGR229C, strain SMI1, stronger effect = lower value
  normalized growth: 0.995 (inactive)
[5]
  normalized growth: 0.999 (inactive)
Locus YNL153C, strain GIM3, stronger effect = lower value
  normalized growth: 0.989 (inactive)
[6]
  normalized growth: 1 (inactive)
[7]
  normalized growth: 1.01 (inactive)
[8]
  normalized growth: 1.01 (inactive)
[9]
  normalized growth: 0.982 (inactive)
[10]
  normalized growth: 1 (inactive)
[11]
  normalized growth: 1.01 (inactive)

## COC1CC2CCC(C)C(O)(O2)C(=O)C(=O)N2CCCCC2C(=O)OC(C(C)CC2CCC(O)C(OC)C2)CC(=O)C(C)/C=C(\C)C(O)C(OC)C(=O)C(C)CC(C)/C=C/C=C/C=C/1C (stereo not given)
Locus YAL021C, strain ccr4, stronger effect = lower value
  normalized growth: 0.0589 (active)
Locus YAL026C, strain drs2, stronger effect = lower value
  normalized growth: 0.0607 (active)
Locus YAL030W, strain snc1, stronger effect = lower value
  normalized growth: 0.057 (active)
Locus YBL061C, strain skt5, stronger effect = lower value
  normalized growth: 0.0636 (active)
Locus YBR009C, strain hhf1, stronger effect = lower value
  normalized growth: 0.0589 (active)
Locus YBR023C, strain chs3, stronger effect = lower value
  normalized growth: 0.0647 (active)
Locus YBR171W, strain sec66, stronger effect = lower value
  normalized growth: 0.0879 (active)
Locus YBR231C, strain swc5, stronger effect = lower value
  normalized growth: 0.0671 (active)
Locus YBR279W, strain paf1, stronger effect = lower value
  normalized growth: 0.061 (active)
Locus YCL011C, strain gbp2, stronger effect = lower value
  normalized growth: 0.0563 (active)
Locus YCL016C, strain dcc1, stronger effect = lower value
  normalized growth: 0.064 (active)
Locus YCL061C, strain MRC1, stronger effect = lower value
  normalized growth: 0.0664 (active)
Locus YCL069W, strain vba3, stronger effect = lower value
  normalized growth: 0.0634 (active)
Locus YCR088W, strain abp1, stronger effect = lower value
  normalized growth: 0.0633 (active)
Locus YDL005C, strain med2, stronger effect = lower value
  normalized growth: 0.105 (active)
Locus YDL040C, strain nat1, stronger effect = lower value
  normalized growth: 0.062 (active)
Locus YDR001C, strain nth1, stronger effect = lower value
  normalized growth: 0.062 (active)
Locus YDR069C, strain doa4, stronger effect = lower value
  normalized growth: 0.0638 (active)
Locus YDR137W, strain rgp1, stronger effect = lower value
  normalized growth: 0.108 (active)
Locus YDR159W, strain sac3, stronger effect = lower value
  normalized growth: 0.0822 (active)
Locus YDR195W, strain ref2
  normalized growth: 0.107 (active)
Locus YDR297W, strain sur2, stronger effect = lower value
  normalized growth: 0.0574 (active)
Locus YDR334W, strain swr1, stronger effect = lower value
  normalized growth: 0.0661 (active)
Locus YDR335W, strain msn5, stronger effect = lower value
  normalized growth: 0.0641 (active)
Locus YDR392W, strain spt3, stronger effect = lower value
  normalized growth: 0.0747 (active)
Locus YEL003W, strain gim4, stronger effect = lower value
  normalized growth: 0.0561 (active)
Locus YEL037C, strain rad23, stronger effect = lower value
  normalized growth: 0.06 (active)
Locus YEL061C, strain CIN8 (second series), stronger effect = lower value
  normalized growth: 0.0638 (active)
Locus YER015W, strain faa2, stronger effect = lower value
  normalized growth: 0.063 (active)
Locus YER016W, strain bim1, stronger effect = lower value
  normalized growth: 0.0636 (active)
Locus YER111C, strain swi4, stronger effect = lower value
  normalized growth: 0.0777 (active)
Locus YER155C, strain BEM2 (second series), stronger effect = lower value
  normalized growth: 0.0886 (active)
Locus YFR010W, strain ubp6, stronger effect = lower value
  normalized growth: 0.0722 (active)
Locus YGL167C, strain pmr1, stronger effect = lower value
  normalized growth: 0.106 (active)
Locus YGL173C, strain kem1, stronger effect = lower value
  normalized growth: 0.0674 (active)
Locus YGL227W, strain vid30, stronger effect = lower value
  normalized growth: 0.0637 (active)
Locus YGL240W, strain doc1, stronger effect = lower value
  normalized growth: 0.0777 (active)
Locus YGL253W, strain hxk2, stronger effect = lower value
  normalized growth: 0.0553 (active)
Locus YHR013C, strain ard1, stronger effect = lower value
  normalized growth: 0.0984 (active)
Locus YHR027C, strain rpn1, stronger effect = lower value
  normalized growth: 0.0663 (active)
Locus YHR030C, strain SLT2, stronger effect = lower value
  normalized growth: 0.0959 (active)
Locus YHR079C, strain IRE1, stronger effect = lower value
  normalized growth: 0.1 (active)
Locus YHR142W, strain chs7, stronger effect = lower value
  normalized growth: 0.0702 (active)
Locus YJL092W, strain hpr5, stronger effect = lower value
  normalized growth: 0.0602 (active)
Locus YJL095W, strain BCK1 (second series), stronger effect = lower value
  normalized growth: 0.0568 (active)
Locus YJL095W, strain BCK1, stronger effect = lower value
  normalized growth: 0.0941 (active)
Locus YJL115W, strain asf1, stronger effect = lower value
  normalized growth: 0.0785 (active)
Locus YJL129C, strain trk1, stronger effect = lower value
  normalized growth: 0.083 (active)
Locus YJL154C, strain vps35, stronger effect = lower value
  normalized growth: 0.0627 (active)
Locus YJL164C, strain tpk1, stronger effect = lower value
  normalized growth: 0.0565 (active)
Locus YJL166W, strain qcr8, stronger effect = lower value
  normalized growth: 0.0582 (active)
Locus YJL187C, strain SWE1, stronger effect = lower value
  normalized growth: 0.0583 (active)
Locus YJR066W, strain TOR1, stronger effect = lower value
  normalized growth: 0.00105 (active)
Locus YKL160W, strain elf1, stronger effect = lower value
  normalized growth: 0.0628 (active)
Locus YKR026C, strain gcn3, stronger effect = lower value
  normalized growth: 0.0857 (active)
Locus YKR091W, strain srl3, stronger effect = lower value
  normalized growth: 0.063 (active)
Locus YLL001W, strain dnm1, stronger effect = lower value
  normalized growth: 0.0594 (active)
Locus YLL026W, stronger effect = lower value
  normalized growth: 0.0565 (active)
Locus YLL041C, strain sdh2, stronger effect = lower value
  normalized growth: 0.0584 (active)
Locus YLR027C, strain aat2, stronger effect = lower value
  normalized growth: 0.056 (active)
Locus YLR113W, strain HOG1, stronger effect = lower value
  normalized growth: 0.116 (active)
Locus YLR221C, strain rsa3, stronger effect = lower value
  normalized growth: 0.0587 (active)
Locus YLR258W, strain gsy2, stronger effect = lower value
  normalized growth: 0.0578 (active)
Locus YLR262C, strain YPT6 (second series), stronger effect = lower value
  normalized growth: 0.0827 (active)
Locus YLR320W, strain mms22, stronger effect = lower value
  normalized growth: 0.0745 (active)
Locus YLR342W, strain FKS1, stronger effect = lower value
  normalized growth: 0.0654 (active)
Locus YLR357W, strain rsc2, stronger effect = lower value
  normalized growth: 0.123 (active)
Locus YLR370C, strain arc18, stronger effect = lower value
  normalized growth: 0.0626 (active)
Locus YLR384C, strain iki3, stronger effect = lower value
  normalized growth: 0.0638 (active)
Locus YML120C, strain ndi1, stronger effect = lower value
  normalized growth: 0.0575 (active)
Locus YMR058W, strain fet3, stronger effect = lower value
  normalized growth: 0.0611 (active)
Locus YMR125W, strain sto1, stronger effect = lower value
  normalized growth: 0.0751 (active)
Locus YMR129W, stronger effect = lower value
  normalized growth: 0.0593 (active)
Locus YMR205C, strain PFK2, stronger effect = lower value
  normalized growth: 0.077 (active)
Locus YMR231W, strain pep5, stronger effect = lower value
  normalized growth: 0.0735 (active)
Locus YNL071W, strain lat1, stronger effect = lower value
  normalized growth: 0.0603 (active)
Locus YNL183C, strain NPR1, stronger effect = lower value
  normalized growth: 0.00606 (active)
Locus YNL209W, strain ssb2, stronger effect = lower value
  normalized growth: 0.0636 (active)
Locus YNL248C, strain rpa49, stronger effect = lower value
  normalized growth: 0.0637 (active)
Locus YNL322C, strain KRE1 (second series), stronger effect = lower value
  normalized growth: 0.0917 (active)
Locus YNR049C, strain mso1, stronger effect = lower value
  normalized growth: 0.0601 (active)
Locus YOR001W, strain rrp6, stronger effect = lower value
  normalized growth: 0.0618 (active)
Locus YOR070C, strain gyp1, stronger effect = lower value
  normalized growth: 0.0602 (active)
Locus YOR080W, strain dia2, stronger effect = lower value
  normalized growth: 0.0718 (active)
Locus YOR083W, strain WHI5, stronger effect = lower value
  normalized growth: 0.0613 (active)
Locus YOR106W, strain vam3, stronger effect = lower value
  normalized growth: 0.0579 (active)
Locus YOR231W, strain MKK1, stronger effect = lower value
  normalized growth: 0.101 (active)
Locus YOR265W, strain rbl2, stronger effect = lower value
  normalized growth: 0.062 (active)
Locus YOR270C, strain vph1, stronger effect = lower value
  normalized growth: 0.0796 (active)
Locus YOR290C, strain snf2, stronger effect = lower value
  normalized growth: 0.0616 (active)
Locus YPL051W, strain arl3, stronger effect = lower value
  normalized growth: 0.0737 (active)
Locus YPL078C, strain atp4, stronger effect = lower value
  normalized growth: 0.0674 (active)
Locus YPL106C, strain sse1, stronger effect = lower value
  normalized growth: 0.0858 (active)
Locus YPL240C, strain hsp82, stronger effect = lower value
  normalized growth: 0.0583 (active)
Locus YPL256C, strain CLN2, stronger effect = lower value
  normalized growth: 0.117 (active)
